Rows were chosen to be rich in hits. Some 2.6% of all compounds tested hit in one or more screens of this group.
14-3-3 Bad inh – inhibitors of 14-3-3 zeta/Bad binding, primary screen, biochemical, TR-FRET, bovine 14-3-3 zeta; 14-3-3 protein zeta/delta (Bos taurus), P63103; TR-FRET 14-3-3zeta/Dy647-pBad peptide displacement, 1 h; inhibition, % at 21.7 µM; actives 0.71% (n = 220,000); AID 781, 2007;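 active = inhibition above about 70%, limit read from the data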;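 note: 0% = full 14-3-3 plus peptide FRET controls and 100% = background without 14-3-3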
Target sequence (P63103 whole entry, looked up): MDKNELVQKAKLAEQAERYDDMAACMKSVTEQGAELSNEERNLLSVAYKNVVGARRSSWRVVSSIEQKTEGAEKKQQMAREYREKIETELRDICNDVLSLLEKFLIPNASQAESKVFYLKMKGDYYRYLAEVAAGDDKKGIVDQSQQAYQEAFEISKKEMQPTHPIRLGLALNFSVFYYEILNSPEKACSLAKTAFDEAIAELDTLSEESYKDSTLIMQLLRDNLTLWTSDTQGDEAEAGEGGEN
Mcl1 Bid PPI – Mcl-1/Bid binding inhibitors, primary screen, biochemical, TR-FRET, 1536-well. Induced myeloid leukemia cell differentiation protein Mcl-1 (Homo sapiens), Q07820. TR-FRET Mcl-1/Bid-Dy647 peptide binding. inhibition, % at 21.7 µM. actives 0.97% (n = 220,000). AID 1021, 2008;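 active = compounds that cut the binding signal by more than half at the single screening dose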;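 note: His-tagged Mcl-1 with europium anti-His antibody binding Bid BH3 peptide; 0% = Mcl-1 plus peptide wells and 100% = peptide-only wells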
MCL1-BIM inh – inhibitors of MCL1 binding to BIM-BH3, primary screen, biochemical, fluorescence polarization; Induced myeloid leukemia cell differentiation protein Mcl-1 (Homo sapiens), Q07820; GST-MCL1 / FITC-Bim-BH3 fluorescence polarization; inhibition, % at 10.9 µM; actives 0.68% (n = 320,000); AID 2057, 2009;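 active = inhibition above the mean inhibition of all tested compounds plus 3 SD, set per campaign, cut at about 40% in these data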;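 note: 0% = DMSO wells and 100% = unlabeled Bim-BH3 peptide control; higher means more loss of mP so more displacement of Bim peptide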
Mcl-1 Bim block – inhibitors of Bim peptide binding to Mcl-1, primary screen, biochemical, bead-based flow cytometry, multiplex | actives 0.1% (n = 190,000) | Bim peptide-Mcl-1 binding | inhibition, % at 10 µM; in the data active = inhibition above about 40%;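 note: 0% = no compound tracer wells and 100% = peptide blocker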
eIF4E-4G inh – eIF4E–eIF4G protein interaction inhibitors, primary screen, biochemical, uHTS, TR-FRET, eIF4GI fragment; actives 0.37% (n = 220,000); TR-FRET eIF4E-eIF4GI(517-606) binding, 2 h; Eukaryotic translation initiation factor 4E (Mus musculus) + Eukaryotic translation …; AID 782, 2007; inhibition, % at 21.7 µM;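 active = inhibition above about 30%, limit read from the data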;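 note: 0% = full FRET control wells and 100% = background wells lacking eIF4GI fragment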
Mcl1-Noxa inh – Mcl-1/Noxa binding inhibitors, primary screen, biochemical, TR-FRET, 1536-well | Induced myeloid leukemia cell differentiation protein Mcl-1 (Homo sapiens), Q07820 | TR-FRET Mcl-1/Noxa peptide binding, 2 h | inhibition, % at 21.7 µM | actives 1.5% (n = 220,000) | AID 1022, 2008;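 active = compounds that cut the protein-peptide binding signal by more than 50% relative to plate controls in a single-dose test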;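 note: His-tagged Mcl-1 with rhodamine Noxa BH3 peptide and terbium anti-His antibody; 0% = Mcl-1 plus Noxa peptide wells and 100% = peptide-only wells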
The depositor's hits bear a star; . = not tested or not shown; [ ] = another dose, or the depositor's remark.

SMILES	14-3-3 Bad inh	Mcl1 Bid PPI	MCL1-BIM inh	Mcl-1 Bim block	eIF4E-4G inh	Mcl1-Noxa inh
O=C(CN1CSCC1=O)N1CCN(S(=O)(=O)c2ccc(Cl)cc2)CC1	.	.	3	.	.	.
COc1ccc(CC(=O)NCc2cccs2)cc1	2	-14	3	0	4	63*
CCN1C(=O)/C(=C2\SC(=S)N(CC3CCCO3)C2=O)c2ccccc21 (configuration not stated)	-3	-31	.	-1	7	15
C=CCc1c(C)nc(SCC(N)=O)[nH]c1=O	-2	10	-1	0	6	27
Cc1ccc(CNC(=O)C2CCC(CNS(=O)(=O)c3cccs3)CC2)cc1 (configuration not stated)	.	.	-1	.	.	.
O=C1CC(Cc2ccccc2)C(=O)N1CCCn1ccnc1 (configuration not stated)	75*	33	6	-2	5	25
COC(=O)c1ccc(COc2ccccc2/C=N/Nc2cccc(C(=O)O)c2)cc1	-5	-45	.	-1	-2	11
O=C(NC1CC1)C1=C[C@@H](C2CC2)C[C@@H](OCCCCO)O1	.	.	4	.	.	.
Nc1ccc(-c2nc3ccc([N+](=O)[O-])cc3[nH]2)cc1	-10	-20	2	2	-20	51*
CCCOC(=O)c1c(-c2ccc(C)cc2C)csc1NC(=O)C1C2CCC(O2)C1C(=O)O (configuration not stated)	9	-4	8	-2	-3	29
COc1ccc(C(=O)Nc2ccc(N3CCCC3)cc2)cc1	.	-47	12	-2	.	86*
CCOC(=O)C1CCN(c2nc(-c3ccccc3)nc3c2oc2ccccc23)CC1	81*	-27	-2	0	7	5
COc1cc(NC(=O)COc2ccccc2)c(OC)cc1NC(C)=O	-2	95*	2	0	2	11
COc1ccccc1-n1c(SCC(=O)N2CCOCC2)nc2ccccc2c1=O	.	.	-3	.	.	.
CCc1cc(=O)oc2cc3occ(-c4ccc(OC)c(F)c4)c3cc12	94*	67*	-31	-25	19	1
CCCCN1C(=O)N(C)C2C1N(C)C(=O)N2CCCC (configuration not stated)	12	2	6	.	-3	63*
CN1CCN(S(=O)(=O)c2ccccc2)CC1	.	.	0	.	.	.
CCn1cc(S(=O)(=O)Nc2ccc3c(c2)OCCO3)cn1	-11	-21	3	-3	-1	7
CC1(C)CC(=O)C(C(c2cccnc2)C2C(=O)CC(C)(C)CC2=O)C(=O)C1	-8	69*	10	-30	-7	-5
COc1cccc(-c2nn(C)c3sc(C(=O)NCc4ccc(C)o4)cc23)c1	12	-8	3	2	-16	60*
COCCn1nnnc1CN1CCSCC1	8	-15	-1	1	-4	21
Cc1ccc(OCc2nc(-c3ccccn3)n[nH]2)cc1	-1	-25	-12	-1	34*[fluorescence artefact?]	-41
C=CCn1c(=O)/c(=C2/Sc3ccccc3N2CC)s/c1=C1/C(=O)NN=C1C	-11	-44	-5	-1	-2	4
O=C(Cc1cccc(C(F)(F)F)c1)NCC(c1ccco1)N1CCCCC1 (configuration not stated)	89*	-25	-3	-3	-4	-1
COc1cc(C2OC(=O)C3C(c4ccc(OC(C)=O)c(OC)c4)OC(=O)C23)ccc1OC(C)=O (configuration not stated)	.	.	0	.	.	.
COc1cccc(/C=N/NC(=O)c2cc3c(OC)cccc3[nH]2)c1O	-4	-36	-5	-4	0	59*
O=C(NCc1ccco1)c1cc2cc(Br)ccc2o1	.	.	8	.	.	.
